Results from PubChem BioAssay (NCI).
About 83,000 compounds went through this panel and 20% of them were active in at least one assay; those are over-represented in the sample as a whole.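 Growth was measured after 48 h exposure to one concentration of compound in 96-well plates. Values under 10 count as active.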 A number with no mark means an inactive call. The source made the active and inactive calls.

These compounds were tested on SK-MEL-28 melanoma (assay: NCI-60 one-dose screen, 48 h (100 = growth as untreated, 0 = no growth, -100 = all killed)). Conditions: 10 µM unless noted.

Structure (SMILES)	growth
COc1ccc(C=Nc2c(C(=O)Nc3cccc(Cl)c3C)sc3nc(C)c(C(=O)/C=C/c4ccc(OC)cc4)cc23)cc1	38.3%
CCOC(=O)CNC1=C(Cl)C(=O)N(Cc2ccc(Cl)cc2)C1=O	106%
COc1ccc(/C=C(\C(=O)NCc2cccnc2)S(=O)(=O)c2ccccc2)cc1OC	34.6%
COc1cc2c(c(OC)c1OC)CCC(c1cccc(C(=O)Nc3ccc(Br)cc3)c1)O2 (centres undefined)	76.9%
Nc1cc(-c2ccc(Cl)cc2)nn1-c1nnc(/C=C/c2ccco2)c(=O)[nH]1	66.4%
N#C/C(=C\c1ccc(-c2cccc(Cl)c2)o1)C(=O)Nc1ncc(Cc2ccc(Cl)cc2)s1	66.8%
CCOC(=O)c1c(C)nc2c(c1N)C(=O)C(=O)N2Cc1ccc(OC)cc1	76.7%
c1csc(-c2cn3nc(-c4c[nH]c5ccccc45)sc3n2)c1	48.5%
FC(F)(F)c1[nH]ncc1-c1nc2ccc3[nH]ncc3c2c2c1CCCC2	2.24% (active)
COc1cc(-c2nccc3[nH]c(-c4cccc5[nH]ccc45)nc23)cc(OC)c1OC	76.9%
COc1ccc2[nH]cc(-c3nonc3-c3c[nH]c4ccc(Br)cc34)c2c1	84.1%
CC(=O)c1c(Nc2cccc(F)c2)[nH]c2c(Cl)cc(Cl)c(Cl)c2c1=O	5.27% (active)
CCOC(=O)NC(=S)n1oc(=O)c2ccccc21	103%
O=S(Nc1ccccc1)c1ccc(Cl)cc1 (centres undefined)	107%
